Source: PubChem
Anthrax LF inh2: inhibitors of Bacillus anthracis lethal factor protease | multiplex microsphere protease cleavage assay, LF | inhibition, % at 10 µM | actives 0.12% (n = 360,000) | AID 588501; note: plate controls were buffer without enzyme for full effect and enzyme alone for no effect
Target sequence (P15917 whole entry, looked up): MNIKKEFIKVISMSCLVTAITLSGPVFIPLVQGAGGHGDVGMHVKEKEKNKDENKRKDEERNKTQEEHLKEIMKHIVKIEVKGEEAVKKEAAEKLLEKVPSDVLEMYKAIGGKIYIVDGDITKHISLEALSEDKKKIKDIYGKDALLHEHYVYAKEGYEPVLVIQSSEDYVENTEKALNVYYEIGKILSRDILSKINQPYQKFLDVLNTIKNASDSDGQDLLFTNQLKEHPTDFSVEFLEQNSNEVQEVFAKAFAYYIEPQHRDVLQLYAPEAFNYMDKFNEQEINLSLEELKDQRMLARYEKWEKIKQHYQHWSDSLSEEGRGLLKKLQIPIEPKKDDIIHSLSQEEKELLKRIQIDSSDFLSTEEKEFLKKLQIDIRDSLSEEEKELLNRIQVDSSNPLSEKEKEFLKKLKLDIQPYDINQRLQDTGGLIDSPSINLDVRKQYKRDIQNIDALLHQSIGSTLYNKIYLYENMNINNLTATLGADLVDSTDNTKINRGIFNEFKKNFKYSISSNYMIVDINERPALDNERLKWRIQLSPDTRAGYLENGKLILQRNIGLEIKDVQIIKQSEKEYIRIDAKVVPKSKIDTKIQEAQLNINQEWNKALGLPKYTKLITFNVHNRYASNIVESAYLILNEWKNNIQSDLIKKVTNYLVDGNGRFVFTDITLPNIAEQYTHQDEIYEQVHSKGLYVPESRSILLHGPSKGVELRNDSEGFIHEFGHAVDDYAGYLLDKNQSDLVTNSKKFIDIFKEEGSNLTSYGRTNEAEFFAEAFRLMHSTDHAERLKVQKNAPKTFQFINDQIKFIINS
PfHsp40 rescue: restores yeast growth despite PfHsp40 toxicity | S. cerevisiae expressing PfHsp40, growth rescue, ATP luminescence | growth rescue, % at 12.5 µM | actives 0.68% (n = 340,000); in the data active = growth rescue above about 28%, passing the limit was not always enough; inconclusive = no clear call, values can overlap the other calls;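 note: yeast W303a lacking pdr1 and pdr3 grown in galactose medium; growth measured after three days at 30 °C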
MazF activator: MazEF (E. coli) toxin RNase activation; P0AE70; FAM/BHQ RNA-DNA oligo cleavage fluorescence, 5 h; activation, % at 20 µM; actives 0.32% (n = 350,000); AID 504720; in the data active = activation above about 50%
BoNT-A LC inh2: blocks Botulinum neurotoxin A light chain protease; multiplex microsphere protease substrate cleavage, flow cytometry; inhibition, % at 10 µM; actives 0.17% (n = 360,000); note: plate controls were buffer without enzyme for full effect and enzyme alone for no effect
BoNT-F LC inh: inhibitors of Botulinum neurotoxin F light chain protease; Multiplex microsphere protease cleavage assay, flow cytometry; inhibition, % at 10 µM; actives 0.22% (n = 360,000); in the data active = inhibition above about 35%, passing the limit was not always enough; inconclusive = no clear call, values can overlap the other calls; note: plate controls were buffer without enzyme for full effect and enzyme alone for no effect
Autofluor counter: compound fluorescence in toxin protease inhibitor counterscreen; compound autofluorescence counterscreen, microsphere flow cytometry; stronger effect = higher value; fluorescence intensity (concentration not given with the values); actives 3.1% (n = 360,000); AID 624483; in the data active = fluorescence intensity above about 16000; inconclusive = no clear call, values can overlap the other calls
* hit, by the source's call. Shown are actives, neighbours in structure and some others; about 4.3% of the full set was active somewhere. Cut-off read from the data, not from the text of the source, unless noted: active = inhibition above about 30%; inconclusive = no clear call, values can overlap the other calls; inactive = below that.

For CCOC(=O)CNc1c(-c2ccccc2)nc2ccc(Cl)cn12 the results were Anthrax LF inh2 2.5, PfHsp40 rescue -2.0, MazF activator -1.6, BoNT-A LC inh2 0.4, BoNT-F LC inh -5.5 and Autofluor counter 3693.
CN(CC(=O)Nc1nc2ccccc2s1)S(=O)(=O)c1ccc(Cl)cc1 was read as Anthrax LF inh2 -0.7, PfHsp40 rescue -0.5, MazF activator 6.0, BoNT-A LC inh2 -0.7, BoNT-F LC inh -7.5 and Autofluor counter 6300.
O=S(=O)(c1cccc(F)c1)N1CCN(C(=S)NCc2ccccc2)CC1 was read as Anthrax LF inh2 13.5, PfHsp40 rescue -0.1, MazF activator 0.8, BoNT-A LC inh2 0.8, BoNT-F LC inh 0.2 and Autofluor counter 3834.
`N#C/C(=C\c1c[nH]c2ccccc12)C(N)=O` gave Anthrax LF inh2 -5.1, PfHsp40 rescue 0.7, MazF activator -1.9, BoNT-A LC inh2 -13.5, BoNT-F LC inh inconclusive and Autofluor counter 4310.
Screening Cc1cccn2c(/C=N/OCc3cccc(F)c3)c(-c3ccc(Cl)cc3)nc12 returned Anthrax LF inh2 -4.9, PfHsp40 rescue 0.0, MazF activator 2.4, BoNT-A LC inh2 -1.7, BoNT-F LC inh -2.3 and Autofluor counter 5032.
Screening Cc1ccc(NC(=O)N2CCN(c3ccccn3)CC2)cc1 returned Anthrax LF inh2 -1.0, PfHsp40 rescue inconclusive, MazF activator 2.7, BoNT-A LC inh2 0.7, BoNT-F LC inh 1.6 and Autofluor counter 22825*.
Screening O=c1oc(-c2cccs2)nc2c1cnn2-c1ccccc1 returned Anthrax LF inh2 1.3, PfHsp40 rescue 1.8, MazF activator 13.0, BoNT-A LC inh2 inconclusive, BoNT-F LC inh -4.6 and Autofluor counter 16820*.
Screening COc1ccc(/C=C(\NC(=O)c2ccco2)C(=O)N2CCCCC2)cc1 returned Anthrax LF inh2 10.0, PfHsp40 rescue 0.1, MazF activator 12.0, BoNT-A LC inh2 -5.1, BoNT-F LC inh -13.2 and Autofluor counter 3887.
Screening Cc1ccc(C(=O)Nc2cc(=O)n(C)c(=O)n2C)o1 returned Anthrax LF inh2 -2.2, PfHsp40 rescue -0.5, MazF activator 0.4, BoNT-A LC inh2 inconclusive, BoNT-F LC inh -0.4 and Autofluor counter 22513*.
`O=C(COc1ccc(Br)cc1Cl)NC1CCN(Cc2ccccc2)CC1` gave Anthrax LF inh2 2.0, PfHsp40 rescue -1.6, MazF activator 0.3, BoNT-A LC inh2 -0.2, BoNT-F LC inh -1.6 and Autofluor counter 6283.
CN(C)CCCn1c(=S)[nH]c2ccccc2c1=O was read as Anthrax LF inh2 -0.9, PfHsp40 rescue -0.3, MazF activator -6.1, BoNT-A LC inh2 -0.5, BoNT-F LC inh -4.4 and Autofluor counter 2011.
COc1cc(NC(=O)CSc2nnc3ccc(-c4cccnc4)nn23)cc(OC)c1 was read as Anthrax LF inh2 0.0, PfHsp40 rescue 0.6, MazF activator 3.2, BoNT-A LC inh2 -5.8, BoNT-F LC inh -13.3 and Autofluor counter 6908.
`COc1ccc(CN2CCCC(C(=O)c3ccc(Cl)cc3)C2)c(O)c1` (stereo unspecified) gave Anthrax LF inh2 3.5, PfHsp40 rescue 2.6, MazF activator 7.4, BoNT-A LC inh2 5.3, BoNT-F LC inh 34.9* and Autofluor counter 3167.
For CCOc1cc(NC(=O)c2ccco2)c(OCC)cc1NC(=O)Cc1ccc(OC)c(OC)c1 the results were Anthrax LF inh2 -10.2, PfHsp40 rescue -1.1, MazF activator -5.0, BoNT-A LC inh2 2.7, BoNT-F LC inh 5.1 and Autofluor counter 20919*.
O=C1N=c2ccc([N+](=O)[O-])cc2=C1c1sc(=O)[nH]c1O was read as Anthrax LF inh2 -5.1, PfHsp40 rescue -0.8, MazF activator 12.2, BoNT-A LC inh2 1.0, BoNT-F LC inh -3.0 and Autofluor counter 3910.
For C/C(=N/Nc1ccc([N+](=O)[O-])cc1)c1c[nH]c2ccccc12 the results were Anthrax LF inh2 1.7, PfHsp40 rescue -0.2, MazF activator 23.2, BoNT-A LC inh2 -1.8, BoNT-F LC inh -29.7 and Autofluor counter 4973.
Cc1ccc(N(CC(=O)N2CCOCC2)S(C)(=O)=O)cc1C was read as Anthrax LF inh2 1.2, PfHsp40 rescue 1.3, MazF activator -2.3, BoNT-A LC inh2 inconclusive, BoNT-F LC inh 1.1 and Autofluor counter 20113*.
`COc1ccc(C(=O)OCC(=O)N(C)C2CCS(=O)(=O)C2)cc1S(=O)(=O)N(C)Cc1ccccc1` (stereo unspecified) gave Anthrax LF inh2 -6.9, MazF activator 1.0, BoNT-A LC inh2 3.6, BoNT-F LC inh 0.3 and Autofluor counter 4516.
c1ccc2c(c1)nc1n2C2(N3CCOCC3)CCCC2C1N1CCOCC1 (stereo unspecified) was read as Anthrax LF inh2 -2.0, PfHsp40 rescue -2.2, MazF activator -14.6, BoNT-A LC inh2 -0.9, BoNT-F LC inh -4.0 and Autofluor counter 20620*.
For NC(=O)Nc1ccc(C(=O)OCC(=O)c2c[nH]c3ccccc23)cc1 the results were Anthrax LF inh2 -1.5, PfHsp40 rescue 0.1, MazF activator 0.3, BoNT-A LC inh2 -0.6, BoNT-F LC inh -10.8 and Autofluor counter 3902.
`CCCCN(C)C1=CC2=CC(=C(C#N)C#N)CCC2CC1` (stereo unspecified) gave Anthrax LF inh2 38.5*, PfHsp40 rescue 1.6, BoNT-A LC inh2 8.6, BoNT-F LC inh 108.7* and Autofluor counter 49793*.
CSCc1c(C(=O)OCC(=O)c2ccc[nH]2)oc2ccccc12 was read as Anthrax LF inh2 -1.5, PfHsp40 rescue 6.2, MazF activator -7.4, BoNT-A LC inh2 -1.3, BoNT-F LC inh -6.1 and Autofluor counter inconclusive.
`CCn1c(COc2ccccc2)nnc1SCC(=O)Nc1cc(OC)ccc1OC` gave Anthrax LF inh2 3.8, PfHsp40 rescue 1.2, MazF activator -1.8, BoNT-A LC inh2 -2.8, BoNT-F LC inh -3.4 and Autofluor counter 10919.
Screening Cc1nn(Cc2c(F)c(F)c(F)c(F)c2F)c(C)c1NC(=O)c1ccc(COc2ccccc2Cl)o1 returned Anthrax LF inh2 0.5, PfHsp40 rescue inconclusive, MazF activator -5.1, BoNT-A LC inh2 15.0, BoNT-F LC inh 14.6 and Autofluor counter 19196*.
For COC(=O)CCS(=O)(=O)c1nc(-c2ccccc2)cc(C(F)(F)F)n1 the results were Anthrax LF inh2 -1.2, PfHsp40 rescue 12.3, MazF activator 1.4, BoNT-A LC inh2 2.4, BoNT-F LC inh 2.4 and Autofluor counter 21982*.
Screening Cc1cc(Cl)cc2c(N=Nc3ccccc3C(=O)O)c(O)[nH]c12 returned Anthrax LF inh2 2.0, PfHsp40 rescue -1.4, MazF activator -17.7, BoNT-A LC inh2 -2.6, BoNT-F LC inh -3.9 and Autofluor counter 4097.
O=C(CCC(=O)NC1CCN(Cc2ccccc2)CC1)NCc1ccco1 was read as Anthrax LF inh2 -1.3, PfHsp40 rescue 0.0, MazF activator 3.5, BoNT-A LC inh2 inconclusive, BoNT-F LC inh -1.6 and Autofluor counter 23478*.
Screening Cn1c(=O)cc(OCCCC(=O)N2CCCCC2)c2ccccc21 returned Anthrax LF inh2 -2.4, PfHsp40 rescue 10.0, MazF activator -2.0, BoNT-A LC inh2 -0.8, BoNT-F LC inh -1.8 and Autofluor counter 22743*.
`CN1CC(c2ccc(C#N)cc2)C2(COc3ccccc3C2=O)C12C(=O)Nc1ccccc12` (stereo unspecified) gave Anthrax LF inh2 -7.3, PfHsp40 rescue -1.5, MazF activator 3.9, BoNT-A LC inh2 5.5, BoNT-F LC inh 8.4 and Autofluor counter 19424*.
